A selection: hits, their analogues and other compounds. The true share with any hit is near 4.6%.
D1 ag = agonists of human D1 dopamine receptor. P21728. HEK293 T-REx D1 cells, calcium flux, agonist mode. hit rate 1% among 360,000. activation, % at 2 µM; also: 0% is about no effect
Target sequence (P21728 whole entry, looked up): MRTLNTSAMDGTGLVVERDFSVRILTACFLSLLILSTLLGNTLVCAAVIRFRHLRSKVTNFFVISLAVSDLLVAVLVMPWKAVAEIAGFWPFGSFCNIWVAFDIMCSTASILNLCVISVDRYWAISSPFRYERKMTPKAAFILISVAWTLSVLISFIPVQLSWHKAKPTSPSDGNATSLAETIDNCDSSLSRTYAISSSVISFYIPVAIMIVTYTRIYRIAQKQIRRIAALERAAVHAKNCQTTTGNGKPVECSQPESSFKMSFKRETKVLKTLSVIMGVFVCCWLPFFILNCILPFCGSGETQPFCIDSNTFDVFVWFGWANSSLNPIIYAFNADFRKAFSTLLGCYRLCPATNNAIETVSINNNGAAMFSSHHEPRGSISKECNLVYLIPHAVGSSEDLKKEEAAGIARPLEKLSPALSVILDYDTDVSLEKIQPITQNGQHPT
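Inducible HEK293 T-REx D1 cells, force-coupled to calcium signalling, were plated at 4000 cells/well with tetracycline and held overnight at 30 C. After no-wash calcium dye loading, compound-evoked calcium rise over 180 s flagged agonists.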
TRHR PAM = allosterically enhances the human TRH receptor | enhancement, % at 2 µM | AID 493056 | hit rate 0.66% among 360,000 | TRHR cells, fluo-8 calcium fluorescence, EC20 TRH enhancement; in the data active = enhancement above about 30%; also: 0% is about no effect
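Enhancer read-out: after compound pinning and an initial kinetic agonist-mode read, an EC20 of TRH (10 nM final) was injected and fluo-8 calcium signal (Ex 480/Em 530) followed at 1 s/cycle for 100 cycles in TRHR-expressing cells.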
D1 antag = human D1 dopamine receptor antagonism; P21728; HEK293 TREx D1 cells, calcium flux, dopamine EC80; stronger effect = lower value; activity change, negative = inhibition, % at 10 µM; hit rate 3.2% among 360,000; AID 504652; in the data active = activity change below about -30%; also: % is scaled to controls: 0 for no effect and ±100 for the full control effect
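Tetracycline-induced HEK293 T-REx cells with force-coupled D1 receptor were loaded with a no-wash calcium dye. Compound was added after a 10 s baseline and read kinetically for 180 s; EC80 dopamine was then added and calcium flux followed another 180 s.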
D1 PAM = enhances dopamine response at the human D1 receptor. P21728. HEK293 TREx D1 cells, calcium flux, dopamine EC20 potentiation. potentiation, % at 10 µM. hit rate 0.036% among 360,000. AID 504651; in the data active = potentiation above about 30%; also: 0% is about no effect
TRHR ag = agonists of human TRH receptor; P34981; TRHR cells, calcium flux fluo-8, FDSS agonist mode; activation, % at 2 µM; hit rate 0.18% among 360,000; AID 493084; also: 0% is about no effect
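Read-out: compound-evoked intracellular calcium rise in TRHR cells, fluo-8 dye, kinetic FDSS fluorescence at 1 s/cycle following a 10-cycle baseline. Cells cultured overnight before dye loading (30 min–1.5 h, RT).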
Starred values were filed as active, the others as inactive; x = not tested or not shown; ! = a repeat was not active. Rule as the data show it, unless noted: active = activation above about 30%; inactive = the rest.

SMILES	D1 ag	TRHR PAM	D1 antag	D1 PAM	TRHR ag
FC(F)(F)c1cccnc1Oc1ccc(C2=NCCS2)cc1	37*	-1	-6	-2	8
N#Cc1cccc(NC(=O)Nc2cccs2)c1	42*	3	-53*	-10	1
O=C(CCNS(=O)(=O)c1ccccc1)N1CCN(C(c2ccccc2)c2ccccc2)CC1	4	1	16	-6	0
CCc1cccc(C)c1NC(=O)CSc1nc(C)cc(C)c1C(=O)Nc1ccccc1	5	-11	1	2	0
COC(C(=O)Nc1ccc(S(=O)(=O)Nc2c(C)cccc2C)cc1)c1ccccc1 (stereo not given)	35*	-5	8	-1	2
COc1ccc(Cl)cc1NC(=S)N1CCCCCC1	1	40*	-2	0	0
COc1cc(C(=O)N(Cc2cc3ccccc3[nH]c2=O)CC2CCCO2)cc(OC)c1OC (stereo not given)	0	5	-1	3	1
CCOC(=O)C(C)Oc1ccc2c(CC)cc(=O)oc2c1C (stereo not given)	1	-4	6	-3	-1
NC(=O)C1CCN(C(=O)Nc2csc3ccccc23)CC1	0	-8	-61*	3	1
Cc1nn(Cc2ccc(C(=O)Nc3ccccc3C(F)(F)F)o2)c(C)c1Br	24	-8	-65*	-5	1
CC1CN(C(=O)c2cnn3c(C(F)F)cc(-c4ccccc4)nc23)CC(C)O1 (stereo not given)	0	-2	-14	-3	-1
Cc1ccc(-n2ncc(C(=O)N3CCN(c4ccccn4)CC3)c2C2CCN(C(=O)OC(C)(C)C)CC2)cc1	3	3	-18	-6	0
Fc1ccccc1CNC(=S)Nc1cccc(C(F)(F)F)c1	25	-5	-44*	-19	2
COc1ccc(NC(=O)/C(C#N)=C/c2c(C)nn(-c3ccc(F)cc3)c2Cl)cc1OC	1	8	-32*	-17	0
CCOC(=O)N1CCC(NS(=O)(=O)c2cc(Br)cnc2N)CC1	2	10	-30*	-8	0
COc1ccc(C(=O)C(C)[n+]2ccc(C)c3ccccc32)cc1[N+](=O)[O-] (stereo not given)	52*	-2	-25	-7	8
O=C(NN1C(=O)C2C3C=CC(C4CC34)C2C1=O)c1ccc(Br)cc1 (stereo not given)	1	-6	-14	-4	0
Cc1cccc(NC(=O)Cn2c(=O)n(-c3ccccc3Cl)c(=O)c3c(C)c(C(=O)N(C)C)sc32)c1	0	2	6	1	0
O=C(NCc1ccc(F)cc1Cl)C1CCN(S(=O)(=O)N2CCCCC2)CC1	50*	3	-18	-10	0
Cc1ccc2c(C(=O)CN3CCSCC3)c(C)[nH]c2c1	2	-5	-44*	0	0
Cc1cc(CNC(=O)c2cccc([N+](=O)[O-])c2C)c2ccccc2n1	26	4	-46*	-7	0
NS(=O)(=O)c1ccc(NC(=O)c2ccc3nccnc3c2)cc1	0	5	6	5	1
CCOC(=O)COc1ccc2c(=O)c(-c3ccc(OC)c(OC)c3)c(C(=O)OCC)oc2c1	-1	-5	-45*	-5	-1
Cc1ccc(NC(=O)CN2CCC(C(=O)c3ccc4c(c3)OCCO4)CC2)cc1	3	-2	4	0	0
CCOC(=O)c1cccc(NC(=O)c2cc3c(=O)n(C)c4ccccc4c3n2C)c1	0	0	1	2	0
SMILES	D1 ag	TRHR PAM	D1 antag	D1 PAM	TRHR ag
c1ccc(Cn2c(SCCN3CCOCC3)nnc2-c2cccnc2)cc1	3	1	-29	-4	0
CC1=C(C(=O)OC2CCCC2)C(c2ccc(F)cc2F)CC(=O)N1 (stereo not given)	19	-2	-33*	-3	-1
Cc1ccc(S(=O)(=O)N(CC(=O)Nc2cccc(N(C)S(C)(=O)=O)c2)c2ccc(Cl)c(Cl)c2)cc1	4	3	-32*	-12	2
CCC1CCCCN1CCCNC(=O)CN1C(=O)c2cccnc2Oc2ccc(C)cc21 (stereo not given)	1	0	-17	0	0
O=C(C1CCCCC1)N1CCCn2c1nc1ccccc12	7	3	-45*	-1	0
Cc1ccc(C(=O)Nc2cccc(C(=O)NCc3ccccc3)c2)cc1	2	-7	-10	-12	-1
Cc1ccc2cc(CN(Cc3nnnn3Cc3ccco3)CC3CCCO3)c(=O)[nH]c2c1C (stereo not given)	-2	-2	-35*	0	0
CCNC(=S)NNC(=O)CCn1c2ccccc2c2ccccc21	0	6	5	2	0
CCOC(=O)Cc1csc(NC(=O)Nc2cccc(OC)c2)n1	14	-2	-33*	-4	-2
CC(=O)N[C@@H]1c2c(ccc3ccccc23)OC[C@@H]1COC(C)=O	1	14	6	-7	0
COc1ccc(NC(=O)CO/N=C2/CCCc3nonc32)c(OC)c1	6	1	-32*	-2	-1
COc1ccc([C@@H]2CC(=O)c3c(O)cc(O)cc3O2)cc1O	-2	-1	-15	-1	0
O=S(=O)(Cc1ccccc1Cl)N1CCCC1	0	-2	x	1	0
Cc1oc(-c2ccc(Cl)cc2)[n+]([O-])c1C	0	-2	-10	2	0
Cc1c(-c2cc[n+]([O-])cc2)oc2ccc(Br)cc2c1=O	2	11	8	12	-1
CCN(CC)S(=O)(=O)c1ccc(Cl)c(NC(=O)COc2ccc(OC)cc2)c1	8	3	-31*	1	1
CCC(=NCCc1c(C)[nH]c2ccc(OC(F)(F)F)cc12)C1=C(O)CC(c2ccccc2)CC1=O (stereo not given)	5	1	-12	-3	0
CC(C)c1ncc(C(O)c2ccccc2)n1C (stereo not given)	5	-7	-6	-7	0
COc1ccccc1CNC(=O)CCc1c(C)nc2c(c(C)nn2-c2ccc(C)c(C)c2)c1C	-2	-3	-73*	-3	1
CCOc1ccc(Nc2cc(C)nc(-n3nc(C)cc3C)n2)cc1	1	-7	-33*	-5	-1
Cc1cc(C)c(S(=O)(=O)NCC(c2ccc(N(C)C)cc2)N2CCOCC2)c(C)c1 (stereo not given)	0	0	-6	1	-1
Cc1ccc(NS(=O)(=O)c2cccc(C(=O)NCC(c3ccco3)N3CCCC3)c2)cc1 (stereo not given)	44*	3	13	x	3
CCOc1ccccc1NC(=O)COC(=O)/C=C/c1ccc(OC)c(OC)c1	6	3	-38*	-4	0

Screening results: PubChem BioAssay, National Center for Advancing Translational Sciences (NCATS)
